JMJD2A Tudor = inhibitors of human JMJD2A Tudor domain | O75164 | AlphaScreen JMJD2A-Tudor / H3K4me3 peptide binding | Potency, µM (doses to about 114 µM), without a hit: at the top dose activity change, negative = inhibition, actives largely listed as inhibitors | 390,000 compounds, 4.4% hits; note: % is set by controls: 0 for no effect and ±100 for the full control effect; nearly all actives have a fitted effect of over 50% in size
HP1b chromo inh = inhibitors of HP1-beta chromodomain binding to methylated histone tails; AlphaScreen HP1-beta / biotin-H3K9me3 peptide binding; Potency, µM (series often up to 114 µM), inactives show at the top dose activity change, negative = inhibition, most hits filed as inhibitors; 390,000 compounds, 0.56% hits; note: nearly all actives have a fitted effect of over 70% in size
Target sequence (P83916 whole entry, looked up): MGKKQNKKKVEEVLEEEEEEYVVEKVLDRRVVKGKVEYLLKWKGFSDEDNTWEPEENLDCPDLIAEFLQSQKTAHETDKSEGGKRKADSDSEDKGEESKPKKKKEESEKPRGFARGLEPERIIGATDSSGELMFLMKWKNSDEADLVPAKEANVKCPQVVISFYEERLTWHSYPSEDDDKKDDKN
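Compound inhibition of the preformed complex between 50 nM HP1-beta and 50 nM biotinylated H3K9me3 peptide was read by AlphaScreen. Buffer was PBS pH 7.4 with 0.01% Tween-20. Incubations ran 30 min at room temperature, with 10 ug/mL donor/acceptor beads.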
G9a block = G9a (human) methyltransferase inhibition. G9a H3K9 monomethylation, AlphaScreen, 2 h. Potency, µM (top dose mostly 102 µM), for the others: top-dose activity, negative = inhibition, usual class: inhibitors. 350,000 compounds, 8.8% hits. AID 504332; note: % is set by controls: 0 for no effect and ±100 for the full control effect; nearly all actives have a fitted effect of over 75% in size
Target sequence (Q96KQ7 913-1193 limits assumed): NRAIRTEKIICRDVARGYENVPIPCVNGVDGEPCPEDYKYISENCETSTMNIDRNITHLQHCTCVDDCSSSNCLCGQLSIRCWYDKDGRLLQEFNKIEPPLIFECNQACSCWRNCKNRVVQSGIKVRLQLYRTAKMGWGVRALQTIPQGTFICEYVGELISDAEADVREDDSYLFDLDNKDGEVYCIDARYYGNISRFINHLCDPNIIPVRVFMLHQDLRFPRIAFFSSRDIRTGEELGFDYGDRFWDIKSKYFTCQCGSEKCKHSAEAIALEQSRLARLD
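Chemiluminescent proximity detection of H3K9 monomethylation, read after 10 min bead incubation in the dark. Reaction: 20 nM G9a, 500 nM biotin-H3K9 peptide, 20 uM SAM cofactor, 2 h, room temperature, following 15 min enzyme-compound preincubation.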
PLK1 PBD inh = PLK1 (human) polo-box domain binding inhibition | Plk1 PBD binding of FITC phosphopeptide, fluorescence polarization | AID 720504 | P53350 | Potency, µM, inactives show max response, negative = inhibition, most hits filed as inhibitors | 360,000 compounds, 2.8% hits; note: series mostly up to about 57 µM; % is set by controls: 0 for no effect and ±100 for the full control effect; nearly all actives have a fitted effect of over 65% in size
BAZ2B inh = blocks human BAZ2B | Q9UIF8 | AlphaScreen BAZ2B-H3K14Ac peptide displacement | Potency, µM (top dose mostly 114 µM), for the others: at the highest dose activity change, negative = inhibition, actives largely listed as inhibitors | 360,000 compounds, 4.4% hits; note: % is set by controls: 0 for no effect and ±100 for the full control effect; nearly all actives have a fitted effect of over 60% in size
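Multi-concentration screen (max 110 uM) measuring displacement of acetylated histone H3 peptide from BAZ2B by AlphaScreen, using 50 nM protein, 50 nM peptide and 10 ug/mL streptavidin donor plus Ni-chelate acceptor beads.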
Sfp PPTase inh = blocks B. subtilis Sfp PPTase activity; Potency, µM, for the others: largest response in the series, negative = inhibition, actives largely listed as inhibitors; Biochemical Sfp PPTase activity, qHTS; 310,000 compounds, 3.5% hits; AID 1490; Q9F4F7;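 note: the enzyme is Sfp with the accession as filed and its product quenches rhodamine fluorescence; 0% = enzyme reaction without inhibitor and -100% = no enzyme wells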
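Compounds were incubated with enzyme (final 15 nM) for 15 min at room temperature before substrate addition started the reaction. Fluorescence at 525 nm excitation, 598 nm emission was recorded immediately and after 30 minutes.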
Active calls of the source: *; u = inconclusive; x = not tested or not shown; ! = a repeat was not active; [ ] = another dose, or the depositor's remark. Hits are enriched below; roughly 12% of the tested compounds scored in any of these assays. Calls come from the whole dose curve; as a rule, active = well fitted curve in the direction sought with a large enough effect; inconclusive = small, poorly fitted or top-dose-only effect, or another doubt; inactive = no such curve, though single readings can be large; an effect the other way counts as inactive or inconclusive. Potency is the fitted concentration of half-maximal effect.

SMILES | JMJD2A Tudor | HP1b chromo inh | G9a block | PLK1 PBD inh | BAZ2B inh | Sfp PPTase inh
Cc1cc2c(cc(C(=O)OC(C(=O)NCc3ccco3)C(C)C)n2C)o1 (stereo not drawn) | u | -15.5% | 39.8µM* | -6.7% | u | u
Cc1c(NC(=O)COC(=O)COc2ccc(Nc3ccccc3)cc2)c(=O)n(-c2ccccc2)n1C | -30.5% | -9.8% | 50.1µM* | -9.1% | u | -7.8%
Cc1ccc(-n2ncc(C(=O)N3CCC(c4ccccc4)C3)c2C2CCN(C(=O)OC(C)(C)C)CC2)cc1 (stereo not drawn) | u | -7.9% | -37.8%[59 µM] | x | -4.8%[57.1 µM] | x
NCCCC[C@H](NC(=O)[C@@H]1CCCN1C(=O)[C@@H](N)CCCN=C(N)N)C(=O)N1CCC[C@H]1C(=O)N[C@@H](CCC(N)=O)C(=O)N[C@@H](CCC(N)=O)C(=O)N[C@@H](Cc1ccccc1)C(=O)O | x | x | x | x | x | -22.7%
Cn1c(SCC2CCCCC2)nnc1-c1ccncc1 | -28.6% | 17.1% | -5.1%[12.7 µM] | -7.4% | 9.3% | 8.9%
CCN(Cc1ccccc1)C(=O)CSc1nc(C)cc(C)c1C#N | u | 9.0% | 17.5% | 21.2µM* | 4.5% | -3.8%
Clc1ccc(-c2nc3cnccn3c2Nc2ccc3c(c2)OCO3)cc1 | 50.1µM* | u | 15.8µM* | -16.5% | 44.7µM* | -5.6%
CC1Cc2ccccc2N1CC(=O)Nc1ccc(S(=O)(=O)N(C)C)cc1 (stereo not drawn) | -22.1% | 28.5% | u | -6.9% | u | -28.9%
O=C(N/N=C/c1ccc(-c2ccc(Cl)c(C(=O)O)c2)o1)c1cc2c(ccc3ccccc32)o1 | -8.1%[11.4 µM] | u | x | u | 28.2µM* | u
O=C(COc1ccccc1F)Nc1ccc(S(=O)(=O)NCc2ccco2)cc1 | u | 0.7% | -11.9% | -4.2% | -30.6% | -4.3%
Cc1c(Br)c(=O)oc2c(Br)c(O)c(O)cc12 | 44.7µM* | -11.4% | 28.2µM* | 0.5% | u | u
Cc1c(C)n(Cc2ccccc2)c2ccc(C(=O)OCCCN(C)C)cc12 | 39.8µM* | u | 8.8% | -9.5% | -11.6% | 7.3%
NC(=O)[C@@H]1CCCNc2c(F)cc([N+](=O)[O-])cc2C(=O)N[C@@H](CO)C(=O)NCC(=O)N1 | -11.8% | 20.6% | u | 2.1% | -10.2% | 23.6%
Cc1nc(C)c(-c2ccc(SCC(=O)Nc3ccccc3F)nn2)s1 | -16.1% | 48.1%[57 µM] | 6.6%[59 µM] | x | 24.0% | x
CCN(Cc1ccncc1)S(=O)(=O)c1ccc(C(C)=O)cc1 | -23.1% | -0.2% | u | 18.9µM* | 12.7% | 79.4µM*
O=S(=O)(c1ccc(Cl)cc1)c1nnn2c1nc(N1CCCCC1)c1sccc12 | -7.3% | 34.9% | -25.5%[59 µM] | x | -37.2% | x
COc1ccc2[nH]cc(CCNc3ncnc4ccc(-c5ccccc5OC)cc34)c2c1 | x | x | 23.7%[0.501 µM] | x | x | 2.3%
CCc1ccc(NC(=O)CN2C(=O)C(=O)c3ccccc32)cc1 | -16.5% | 15.1% | 7.7%[59 µM] | x | -10.6% | x
O=C(CSc1nnc(-c2cccnc2)n1Cc1ccco1)N1CCc2ccccc21 | 1.8% | 25.5% | -24.5% | -2.1% | 58.7% | 20µM*
COc1ccccc1NS(=O)(=O)c1ccc(O)cc1 | -16.8%[11.4 µM] | u | 12.2% | 3.36µM* | 1.3% | 22.1%
CC(C)Cn1c([N+](=O)[O-])nc2c1c(=O)[nH]c(=O)n2C | 4.7% | 28.2% | -2.7% | -1.1% | -2.8% | 3.0%
CCOc1ccc(-n2c(=O)c3c(C)c(C(=O)N(C)C)sc3n(Cc3cc(C)ccc3C)c2=O)cc1 | -19.3% | 12.7% | 15.6%[59 µM] | x | -4.8% | x
Cc1n[nH]c2ccc([N+](=O)[O-])cc2c1=O | x | x | x | -10.2% | x | x
CCN1C(=O)/C(=C\c2ccncc2)SC1=Nc1ccc(C)c(C)c1 | 50.1µM* | u | u | -0.8% | 31.6µM* | -40.1%
CC(=O)c1ccc(Nc2ccc([N+](=O)[O-])c3nonc23)cc1 | -29.6% | -8.6% | u | -8.6% | u | 5.0%
SMILES | JMJD2A Tudor | HP1b chromo inh | G9a block | PLK1 PBD inh | BAZ2B inh | Sfp PPTase inh
Cc1ccc(C)c(N2CCN(C(=O)c3c4c(nc5ccccc35)C(=O)N(C3CCCCC3)C4)CC2)c1 | -28.3% | -6.2% | 1.2%[59 µM] | x | -16.9% | x
COc1ccc(C(=O)c2coc3c2C(=O)C(=O)c2ccccc2-3)cc1 | u | u | x | u | 25.1µM* | 31.6µM*
CCOC(CNC(=O)CN1C(=O)COc2ccc(S(=O)(=O)N3CC(C)CC(C)C3)cc21)OCC (stereo not drawn) | -7.0% | 29.1% | x | -5.5% | 9.5% | 18.6%
CCn1c(=O)n(CC)c2cc(N3CCCC3)c(NC(=O)c3ccc(C)cc3)cc21 | u | -9.4%[57 µM] | 56.2µM* | 2.5% | u | 1.2%
Cc1ccc(C(O)C2=CCCC2=O)cc1 (stereo not drawn) | x | x | x | x | x | -1.2%
Cc1ccccc1NC(=O)CN1C(=O)S/C(=C\c2ccc(-c3cccc(C(=O)O)c3C)o2)C1=O | -15.8%[11.4 µM] | -33.6% | 20µM* | u | -35.6% | -29.9%
O=C(CCNNC(=O)c1ccncc1)NCc1ccccc1 | 2.9% | 42.3% | 10µM*! | 2.9% | 4.8% | -26.8%
O=C(/C=C/c1cccnc1)/C=C/c1cccnc1 | -10.7% | 1.4% | 28.2µM* | -19.0% | -16.3% | 14.1µM*
CC(NC(=O)Nc1ccccc1C(F)(F)F)c1c(-n2cccc2)sc2c1CCCC2 (stereo not drawn) | -14.6% | 29.8% | -8.1%[59 µM] | x | -15.8% | x
O=c1[nH]c2cc3c(cc2cc1C(c1nnnn1Cc1ccccc1)N1CCN2CCCC2C1)OCCO3 (stereo not drawn) | -12.8% | 25.7% | u | -7.7% | -38.1% | -23.3%
O=C(CSc1nnc(Cc2ccc3c(c2)OCO3)n1C1CCCCC1)NC1CCCC1 | -7.6%[57.1 µM] | 67.6% | -2.2%[59 µM] | -7.3% | 6.1% | 2.8%
c1ccc(C(CN2CCOCC2)c2ccccc2)cc1 | 3.98µM* | u | 25.1µM* | -11.1% | u | -14.9%
COc1cc(-c2[nH]nc3c2C(c2ccoc2)C(C#N)=C(N)O3)cc(OC)c1OC (stereo not drawn) | -30.4% | -4.3% | -27.0%[59 µM] | u | -37.0% | -2.6%
Cc1nnc(SCc2ccccc2Cl)c2cc3occc3n12 | u | -13.9% | 12.6µM* | x | 28.2µM* | x
O=C(NO)c1cc(OCC(F)(F)F)ccc1OCC(F)(F)F | -27.7%[57.1 µM] | 10.3% | 79.4µM* | -1.3% | -34.3% | -2.2%
Clc1nc(NCc2cccs2)c2[nH]cnc2n1 | -24.1% | 28.5% | x | x | x | x

Screens: PubChem BioAssay, National Center for Advancing Translational Sciences (NCATS)
